Records with an inconclusive call do not appear. Activity calls are given as the source filed them. How the source made its calls: active means hit-call score of the fitted dose curve at least 0.9, where 1 is the maximum; inconclusive means response in the unintended direction; inactive means score below 0.9.
molecular target: rat Gamma-HydroxyButyrate Receptor (GHB), Tspan17 (gene 306771) (UniProt Q4V8E0); experiment: NVS_GPCR_rGHB: NovaScreen (NVS) G Protein-Coupled Receptor Assay for rat Gamma-HydroxyButyrate Receptor (GHB)
Sequence (Q4V8E0 whole entry, looked up): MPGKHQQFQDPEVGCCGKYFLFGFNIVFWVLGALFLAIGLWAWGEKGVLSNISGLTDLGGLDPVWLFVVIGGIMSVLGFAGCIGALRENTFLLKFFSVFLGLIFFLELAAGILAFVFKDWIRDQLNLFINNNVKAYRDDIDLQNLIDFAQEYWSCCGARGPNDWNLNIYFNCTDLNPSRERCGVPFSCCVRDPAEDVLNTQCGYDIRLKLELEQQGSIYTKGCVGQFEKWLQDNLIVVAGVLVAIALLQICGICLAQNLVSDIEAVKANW
Method: NVS_GPCR_rGHB is a biochemical, single-readout assay that uses extracted gene-proteins from Rat forebrain in a tissue-based cell-free assay. Measurements were taken 1 hour after chemical dosing in a 48-well plate.NVS_GPCR_rGHB is one of one assay component(s) measured or calculated from the NVS_GPCR_rGHB assay. It is designed to make measurements of radioligand binding, a form of binding reporter, as detected with scintillation counting signals by Filter-based radiodetection technology.Data from the assay component NVS_GPCR_rGHB was analyzed into 1 assay endpoint. This assay endpoint, NVS_GPCR_rGHB, was analyzed in the positive analysis fitting direction relative to DMSO as the negative control and baseline of activity. Using a type of binding reporter, loss-of-signal activity can be used to understand changes in the binding as they relate to the gene Tspan17. Furthermore, this assay endpoint can be referred to as a primary readout, because the performed assay has only produced 1 assay endpoint. To generalize the intended target to other relatable targets, this assay endpoint is annotated to the gpcr intended target family, where the subfamily is metabotropic glutamate receptor.
Binding assays used specific radioligands (tritiated, iodinated) with non-radioactive competitive displacement ligands in agonist or antagonist protocols (as indicated) and various reference compounds and inhibitors to titrate specific binding to receptors and transporters. Most enzyme assays (CYPs, kinases, phosphatases, proteases, HDACs) used recombinant protein and specific substrates (fluorescence mostly, some colorimetric and radioactive) and inhibitors, followed by a biochemical separation of substrate and product. All assays for the biochemical HTS were initially run in duplicate at a single concentration (10 uM for CYP450 assays and 25 uM for all others). Assay-chemical combinations meeting a pre-defined threshold (e.g., 30% inhibition and other criteria defined below) were then run in singleton concentration-response format with maximum concentration of 20 uM for CYPs and 50 uM for all others. Each assay was run with positive and negative controls, and concurrent controls on every plate. The follow-up (secondary) screen tested active chemical-pairs in concentration series, as well as a few additional assays not tested in the primary screen, some selected negative inactives, and several cases re-run in the concentration series for confirmatory purposes.

SMILES | AC50 | outcome
Cn1c(=O)cc(Oc2ccc(F)cc2F)c2cnc(NCC(C)(C)O)nc21 | 0.166 µM (active) | –
COC(=O)CSc1cc(N=c2sc(=O)n3n2CCCC3)c(F)cc1Cl | – | inactive
O=C(O)c1cccc(N(Cc2cccnc2)c2ccc(OC(F)F)c(OC(F)F)c2)c1 | – | inactive
Cc1cccc(Nc2cc(Cl)nc(SCC(=O)O)n2)c1C | 19.2 µM (active) | –

Reference: PubChem BioAssay AID2283302 (EPA ToxCast)
